The values below come from PMC7819943, “Rice protein-binding microarrays: a tool to detect cis-acting elements near promoter regions in rice”.

The full ranking holds about 68,000 sequences; the median of “fluorescence intensity (a.u.)” is about 9,100, and the highest 2% start at about 16,000. Only a selection was taken, and the highest values are over-represented in it overall.

Sequence of OsWRKY34 (Q0JBA9 entry or part of it): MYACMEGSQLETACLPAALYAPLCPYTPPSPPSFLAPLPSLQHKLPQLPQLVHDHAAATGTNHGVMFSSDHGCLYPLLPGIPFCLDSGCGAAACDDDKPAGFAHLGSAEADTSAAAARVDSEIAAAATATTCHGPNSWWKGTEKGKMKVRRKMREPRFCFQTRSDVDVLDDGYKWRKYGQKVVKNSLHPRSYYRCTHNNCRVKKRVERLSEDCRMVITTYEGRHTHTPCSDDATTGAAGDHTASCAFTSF

The assay has as its target OsWRKY34 (Oryza sativa, UniProt Q0JBA9 1-250). In words: protein-binding microarray (RPBM); PBS, 2% BSA, 51.3 ng/ul salmon testes DNA, 50 uM zinc acetate, 200 nM TF, 25 C, 1 h; high values mean tight binding. The settings on record: protein: recombinant; tags: N-terminal polyhistidine and DsRed monomer fusion (pET32a); label: CyDye5-dUTP incorporated in the synthesized complementary strand; 3' TTTTT single-stranded linker to array surface; dsDNA, one strand shown. Summed up: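 In PBS with 2% BSA, salmon testes DNA and 50 µM zinc acetate, 200 nM protein was incubated on a custom Agilent array at 25 °C for 1 h and then washed off. The array had been made double-stranded by primer extension with Cy5-dUTP and blocked with 2% BSA. The proteins were transcription factors fused N-terminally to polyhistidine and DsRed, expressed in E. coli BL21-CodonPlus and purified on Ni–NTA. The binding signal is per-feature fluorescence intensity (arbitrary units) from an Axon 4000B scanner.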
As for “CAGCAGATTGCCCATCTCTCGTTGTACTGCCAATCTCTCCCGGAGTCACCTAGTGCAG”, the binding signal was 9530 fluorescence intensity (a.u.).

As to “CCGCCATGTGGGCCCCACCTCGCCGCCTCCGCTCCACTCTCGGAGTCACCTAGTGCAG”, the binding signal is 13600 fluorescence intensity (a.u.).

On to “GGCCTCCTTCATCACGCCCTGGATCTCACTGACTAAAAACCGGAGTCACCTAGTGCAG”, for which the binding signal was 8030 fluorescence intensity (a.u.).

Regarding “AGATTCGTGTAGACCCATTGTCTGGCAGCGGCGATCGTCCCGGAGTCACCTAGTGCAG”, the binding signal was 8040 fluorescence intensity (a.u.).

As for “CCCGAACCCACCACCTCCGCCCATTTCCGCCTCCTCTCGACGGAGTCACCTAGTGCAG”, the binding signal was 9190 fluorescence intensity (a.u.).

Regarding “GGGAGGGAGGGTGGCTGTAGTGTGCTAATCACAAATAATTCGGAGTCACCTAGTGCAG”, the binding signal was 20500 fluorescence intensity (a.u.).

With “GAGGCGGGTGATAGCGCGGTGGGGCGGTGGCGGCGGTGGACGGAGTCACCTAGTGCAG”, the binding signal is 13000 fluorescence intensity (a.u.).

For the sequence “AGGATTCAATTTGGACTTTGGTGGAGGGGAGGGGCTGCTGCGGAGTCACCTAGTGCAG”, the binding signal was 22100 fluorescence intensity (a.u.).

As to “GTGGACGTTTTTGACTTTGTACTTTCAACGTTTGACCATTCGGAGTCACCTAGTGCAG”, the binding signal is 13900 fluorescence intensity (a.u.).

As for “GCCGAGCCCCATCTTCTGCTGCGACCCCGTAGCGCTCAACCGGAGTCACCTAGTGCAG”, the binding signal is 9240 fluorescence intensity (a.u.).

In the case of “ACTGTGGTTTCTAGTGGGTTTTATTATTTTATAATTTGTACGGAGTCACCTAGTGCAG”, the binding signal is 8480 fluorescence intensity (a.u.).

As for “GCTCTCTCTCTCTCTCTCTCTCGCTGTCTCTCTCCCTCCCCGGAGTCACCTAGTGCAG”, the binding signal was 9110 fluorescence intensity (a.u.).

Regarding “ATCTGGGTTCTTTTTTTTTCTTTTTTTGCCGGGTTTTTTTCGGAGTCACCTAGTGCAG”, the binding signal was 14800 fluorescence intensity (a.u.).

As for “GAAGGAGAAGGAGAGGGGAGGGGCTGACGGGTGGGGTCCACGGAGTCACCTAGTGCAG”, the binding signal is 14000 fluorescence intensity (a.u.).

Turning to “TCTCCTTGATTCCCGCTTCTCACACGCATTATTTGTTTCACGGAGTCACCTAGTGCAG”, the binding signal was 18500 fluorescence intensity (a.u.).

Take “ACCAACCAACCACTGCTCTCGCCGCGCCGTCCTCTTCATCCGGAGTCACCTAGTGCAG”: the binding signal was 18200 fluorescence intensity (a.u.).

Consider “TCTGCTTCACTGTATTTTTGTCCAACAATTCCATGACATGCGGAGTCACCTAGTGCAG”, for which the binding signal was 8550 fluorescence intensity (a.u.).

As for “GCTTGTTTCTTTGCTGAATTATTATTTTGCTCATTCCACTCGGAGTCACCTAGTGCAG”, the binding signal was 10300 fluorescence intensity (a.u.).

With “GCTACTACTGCTGCTGCTGCTACTTATCCACCGCTTTTTTCGGAGTCACCTAGTGCAG”, the binding signal was 13600 fluorescence intensity (a.u.).

With “GTCACTTCTCCTTTTTTTTTGGCATGCAATAGACTTCCTTCGGAGTCACCTAGTGCAG”, the binding signal is 8780 fluorescence intensity (a.u.).

Take “TTTTGAAATCCGCGCCTACTTTTTTCTTGTCTCTTCTGTGCGGAGTCACCTAGTGCAG”: the binding signal was 8400 fluorescence intensity (a.u.).

In the case of “GCGGCCGGTCCGAGCGAGCGGAGAGGGAGGAGGCGGGGAGCGGAGTCACCTAGTGCAG”, the binding signal is 8360 fluorescence intensity (a.u.).

For “GTATGTGCCACGTCATCCAAAACCGGCCACAATACTGTCGCGGAGTCACCTAGTGCAG”, the binding signal is 8130 fluorescence intensity (a.u.).

Consider “CGCCTCCGCCTCCGTCGACTCCGCGCCTCCGCCGCCACCCCGGAGTCACCTAGTGCAG”, for which the binding signal is 15100 fluorescence intensity (a.u.).

On to “AGCTGGTCATATTCTATGTTGATTATCTTCATGGTATGAACGGAGTCACCTAGTGCAG”, for which the binding signal is 9730 fluorescence intensity (a.u.).

As to “CGTCTCTAAATACTTGACGCCGTTGACTTTTTTAAATATGCGGAGTCACCTAGTGCAG”, the binding signal was 26900 fluorescence intensity (a.u.).

For the sequence “ATTTTTTTTAAAAGTAGTTCTTCTGTTTCATATTATAATACGGAGTCACCTAGTGCAG”, the binding signal is 9230 fluorescence intensity (a.u.).

In the case of “CCGTTGACTTTTTAGTACGTGTTTGACCATTCGTCTTATTCGGAGTCACCTAGTGCAG”, the binding signal was 32300 ± 947 fluorescence intensity (a.u.).

Turning to “GGTTGGGGCGTGGGCGGCTGGGCGCGTGGGTTGCCCGCGACGGAGTCACCTAGTGCAG”, the binding signal was 15600 fluorescence intensity (a.u.).

Take “CCTGATCGGATTTGGTTGGCTGGTGCTCTAGATGATGTACCGGAGTCACCTAGTGCAG”: the binding signal was 8170 fluorescence intensity (a.u.).

As for “CTCCGGTGGGTCGGGTCTGGGCGGGGTGCGCGTGGGGATGCGGAGTCACCTAGTGCAG”, the binding signal was 18200 fluorescence intensity (a.u.).

In the case of “TTGGTCGCATTTCGGGTGGTGGTGGTGGTGGTGGTGGTGGCGGAGTCACCTAGTGCAG”, the binding signal was 13200 fluorescence intensity (a.u.).

With “TATTTTAATGTATGACGCCGTTGACTTTTTAATCAATGTTCGGAGTCACCTAGTGCAG”, the binding signal was 29100 fluorescence intensity (a.u.).

Turning to “ACAGTACGCTACTATTCATACGCTAAATTTGTCTTTTTTACGGAGTCACCTAGTGCAG”, the binding signal is 9830 fluorescence intensity (a.u.).

Turning to “TTCCTTTTTCATCTTCTTTTCACATTTTTTCTTTATTTTTCGGAGTCACCTAGTGCAG”, the binding signal was 12400 fluorescence intensity (a.u.).

With “TCTTTTGTATAGCACTGTACCGTATACAACACTGAATACACGGAGTCACCTAGTGCAG”, the binding signal is 8080 fluorescence intensity (a.u.).

As to “CCGCCGCTACTCTCCATCATTTCAGTTTTCTCTCGAGTCACGGAGTCACCTAGTGCAG”, the binding signal is 10200 fluorescence intensity (a.u.).

As for “GCCAATTTTTTCTCCTCACATCTATTTTACCCTATTATTCCGGAGTCACCTAGTGCAG”, the binding signal was 8390 fluorescence intensity (a.u.).

As to “TATATACTCCCTCCATATTTTAATGTATGACGCCGTTGACCGGAGTCACCTAGTGCAG”, the binding signal was 9880 fluorescence intensity (a.u.).

With “GTGTTGTGTTTATTTTTTTATAATATCCATGATTGTAATCCGGAGTCACCTAGTGCAG”, the binding signal was 9640 fluorescence intensity (a.u.).

As to “CCCGTGTCTTGTGTGTTTCCATTCTCGCGAACCTTCCACACGGAGTCACCTAGTGCAG”, the binding signal was 9910 ± 264 fluorescence intensity (a.u.).

Take “GGGGTGGAATTGTGTTGGGTTTCTTTGGTTGAGGAGAGAGCGGAGTCACCTAGTGCAG”: the binding signal is 16000 fluorescence intensity (a.u.).

“GCCCCGAGCCGAGACCGCTGGATAATGCAGCGCTTCTTACCGGAGTCACCTAGTGCAG”: the binding signal is 20100 fluorescence intensity (a.u.).

Take “CGTGTGGTTGATTGTGTGTGCGAGCCGAATGCTGCCTACTCGGAGTCACCTAGTGCAG”: the binding signal is 9260 fluorescence intensity (a.u.).

For the sequence “CCTCCGTTTTTAAATATTTGATGCCGTTGACTTTTTAAAACGGAGTCACCTAGTGCAG”, the binding signal was 19900 fluorescence intensity (a.u.).

On to “CTCCAACCTAACCCCTGCCTGCCTGCATCAACCATATATGCGGAGTCACCTAGTGCAG”, for which the binding signal was 8720 fluorescence intensity (a.u.).

For “CTGACATGCGTCGCCATTGACTTTCGCCGCCGCCGCCGCGCGGAGTCACCTAGTGCAG”, the binding signal was 9140 fluorescence intensity (a.u.).

For “GGGTATATACCGTGACCCTGATCGCCACACCGACCGGATACGGAGTCACCTAGTGCAG”, the binding signal was 13600 fluorescence intensity (a.u.).

In the case of “TGTATAGTTTAGGGGTGAAGATTTCTGGTTTTGTGGTTAACGGAGTCACCTAGTGCAG”, the binding signal was 11500 fluorescence intensity (a.u.).

Regarding “GCAGCGACGACATCTGACGGCCTCACCTACCTTTCGGTCTCGGAGTCACCTAGTGCAG”, the binding signal was 8460 fluorescence intensity (a.u.).

As for “GTCACCATCAAAATAGCTTCATATCTTCCCTGGAAATTTTCGGAGTCACCTAGTGCAG”, the binding signal was 8160 fluorescence intensity (a.u.).

As for “AAGATATTTTCAATGTATTTTTTTATTGTTGACTTTTAAACGGAGTCACCTAGTGCAG”, the binding signal was 9030 fluorescence intensity (a.u.).

Regarding “GCTGCTGGTGGTGGTAGTAGGACTTGGGGCTCGTGTTGTGCGGAGTCACCTAGTGCAG”, the binding signal is 9720 fluorescence intensity (a.u.).

As to “CAATTGGTTGGGTTTCTTGTGCCTACCTGTGTTTAAGTTCCGGAGTCACCTAGTGCAG”, the binding signal is 9160 fluorescence intensity (a.u.).
